GLS inh = qHTS for Inhibitors of Glutaminase (GLS); Glutaminase kidney isoform, mitochondrial (Homo sapiens), O94925; GLS enzymatic activity, qHTS titration; Potency, µM (doses to about 45.5 µM), most hits filed as inhibitors; 410,000 tested, 0.21% active
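Compounds were pin-transferred onto hKGA, after which L-glutamine (1 mM solution) and a detection mix of glutamate oxidase, HRP and Amplex Red were added. Initial and 30 min RT fluorescence reads were collected.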
HP1b chromo inh = HTS for Inhibitors of HP1-beta Chromodomain Interactions with Methylated Histone Tails | 390,000 tested, 0.56% active | Chromobox protein homolog 1 (Homo sapiens), P83916 | AlphaScreen HP1-beta / biotin-H3K9me3 peptide binding | Potency, µM (series often up to 114 µM), most hits filed as inhibitors; note: nearly all actives have a fitted effect of over 70% in size
Target sequence (P83916 whole entry, looked up): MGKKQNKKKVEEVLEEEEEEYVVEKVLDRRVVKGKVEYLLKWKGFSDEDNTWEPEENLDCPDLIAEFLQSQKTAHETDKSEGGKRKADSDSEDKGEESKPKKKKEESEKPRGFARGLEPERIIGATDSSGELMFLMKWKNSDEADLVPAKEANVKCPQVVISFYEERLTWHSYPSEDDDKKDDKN
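HP1-beta protein (50 nM final) preincubated 30 min at room temperature with biotinylated H3(1-18)K9me3 peptide (50 nM) in PBS pH 7.4, 0.01% Tween-20, then compound added for 30 min. AlphaScreen streptavidin donor/nickel chelate acceptor beads (10 ug/mL final), 30 min dark, luminescence read.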
G9a inh = qHTS Assay for Inhibitors of Histone Lysine Methyltransferase G9a. Histone-lysine N-methyltransferase EHMT2 (Homo sapiens), Q96KQ7. G9a H3K9 monomethylation, AlphaScreen, 2 h. Potency, µM (highest dose often 102 µM), most hits filed as inhibitors. 350,000 tested, 8.8% active. AID 504332, 2011; note: nearly all actives have a fitted effect of over 75% in size
Target sequence (Q96KQ7 913-1193 limits assumed): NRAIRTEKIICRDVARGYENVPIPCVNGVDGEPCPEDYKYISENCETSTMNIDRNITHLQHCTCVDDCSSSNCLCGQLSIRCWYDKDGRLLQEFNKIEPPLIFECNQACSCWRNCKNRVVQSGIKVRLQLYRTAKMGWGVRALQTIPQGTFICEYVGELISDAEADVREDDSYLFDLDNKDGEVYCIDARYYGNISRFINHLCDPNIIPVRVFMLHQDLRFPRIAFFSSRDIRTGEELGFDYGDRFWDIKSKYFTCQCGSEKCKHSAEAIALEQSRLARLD
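Signal arises when biotinylated H3K9 peptide, once monomethylated, bridges streptavidin donor and antibody-captured acceptor beads. Enzyme at 20 nM was preincubated 15 min with test compounds; peptide 500 nM and SAM 20 uM then reacted for 2 h.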
BAZ2B inh = qHTS Assay for Inhibitors of BAZ2B. Bromodomain adjacent to zinc finger domain protein 2B (Homo sapiens), Q9UIF8. AlphaScreen BAZ2B-H3K14Ac peptide displacement. Potency, µM (titrated, usually from 114 µM), most hits filed as inhibitors. 360,000 tested, 4.4% active; note: nearly all actives have a fitted effect of over 60% in size
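BAZ2B (50 nM) with biotin-H3(5-23)K14Ac peptide (50 nM) in PBS pH 7.4, 0.01% Tween-20, preformed 30 min, then compound 30 min at room temperature; top concentration 110uM. AlphaScreen streptavidin donor/nickel chelate acceptor beads (10 ug/mL final), 20 min dark, signal read.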
L3MBTL1 inh = qHTS Assay for the Inhibitors of L3MBTL1. Lethal(3)malignant brain tumor-like protein 1 (Homo sapiens), Q9Y468. 230,000 tested, 0.66% active. AID 485360, 2010. AlphaScreen L3MBTL1–H3K9me1 peptide binding. Potency, µM (top dose mostly 57.1 µM), hits mostly inhibitors; note: nearly all actives have a fitted effect of over 60% in size
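Read-out is AlphaScreen signal from streptavidin donor and nickel chelate acceptor beads (10 ug/mL final each) bridging L3MBTL1 (50 nM) and biotinylated K9-monomethylated H3(1-15) peptide (75 nM), after 30 min compound exposure at room temperature.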
JMJD2A Tudor = qHTS Assay for Inhibitors of JMJD2A-Tudor Domain; Lysine-specific demethylase 4A (Homo sapiens), O75164; AlphaScreen JMJD2A-Tudor / H3K4me3 peptide binding; Potency, µM (series often up to 114 µM), hits mostly inhibitors; 390,000 tested, 4.4% active; note: nearly all actives have a fitted effect of over 50% in size
Large screens that a line does not name were inactive; ! = not confirmed by another sample. Only some compounds are listed: those with a hit (about 10% of all), similar ones and a draw of the others. Calls come from the whole dose curve; as a rule, active = well fitted curve in the direction sought with a large enough effect; inconclusive = small, poorly fitted or top-dose-only effect, or another doubt; inactive = no such curve, though single readings can be large; an effect the other way counts as inactive or inconclusive.

CC1CN(S(=O)(=O)c2cccc(C(=O)Nc3ccc(S(=O)(=O)NC4=NCCCCC4)cc3)c2)CC(C)O1 (stereo unspecified)	G9a inh 17.8µM
CC(C)c1ccc(S(=O)(=O)NCc2nc3cccnc3n2Cc2ccc(F)cc2)cc1	none (no result: L3MBTL1 inh)
CSC1=NC(C)(C)C=C(/C=C/c2ccc(Cl)cc2Cl)N1	HP1b chromo inh inconclusive, G9a inh 50µM, BAZ2B inh inconclusive, JMJD2A Tudor inconclusive
CC1CCN(CCOCCOc2ccccc2Br)CC1	HP1b chromo inh inconclusive, G9a inh inconclusive, BAZ2B inh 56µM, JMJD2A Tudor 2.5µM
CCC(C)NC(=O)CCn1c(-c2ccc(F)cc2)cc(C(C)=O)c1C (stereo unspecified)	BAZ2B inh inconclusive
CN(CCc1ccccn1)C(=S)NC(=O)c1ccco1	G9a inh 20µM, BAZ2B inh inconclusive
OCCN(Cc1ccccc1)Cc1ccc(C(F)(F)F)cc1	HP1b chromo inh 16µM, G9a inh 28µM, BAZ2B inh inconclusive, JMJD2A Tudor 7.9µM (no result: L3MBTL1 inh)
O=C(O)c1ccccc1C(=O)NCCCCCCNC(=O)c1ccccc1C(=O)O	G9a inh inconclusive
COc1ccc2c(c1)CC(C(=O)N1CCC(C(N)=O)CC1)CO2 (stereo unspecified)	none (no result: L3MBTL1 inh)
COc1ccc(C2C(C(=O)c3ccco3)=C(O)C(=O)N2CC2CCCO2)cc1OC (stereo unspecified)	G9a inh 50µM (no result: L3MBTL1 inh)
Cc1ccc(NC(=O)CSC2=C(C#N)C(c3ccco3)CC(=O)N2)cc1 (stereo unspecified)	BAZ2B inh inconclusive (no result: L3MBTL1 inh)
COc1ccc(-c2cc(C)no2)cc1S(=O)(=O)NC1CCC(C)CC1 (stereo unspecified)	none (no result: L3MBTL1 inh)
COc1cccc(-c2nc(NC3CCCC3)c3ccccc3n2)c1O	G9a inh inconclusive, BAZ2B inh 35µM, JMJD2A Tudor inconclusive (no result: L3MBTL1 inh)
CCOC(=O)Cc1csc(NC(=O)CCc2ccccc2)n1	none
O=C(Nc1ccc(N2CCCCC2)cc1)c1ccc([N+](=O)[O-])o1	HP1b chromo inh inconclusive, G9a inh 40µM, BAZ2B inh 28µM, JMJD2A Tudor 11µM (no result: L3MBTL1 inh)
COc1ccc(CNC(=O)CCS(=O)(=O)c2cc(Br)cc3c2N(C(=O)C2CC2)CC3)cc1	none (no result: L3MBTL1 inh)
O=[N+]([O-])c1ccc(C2NS(=O)(=O)N=C3CCCCCN32)cc1 (stereo unspecified)	G9a inh 25µM
CCCC(=O)Nc1nc(C)c(-c2csc(Nc3ccc(Cl)cc3)n2)s1	HP1b chromo inh inconclusive, BAZ2B inh 28µM, JMJD2A Tudor inconclusive
CCN(CC)c1ccc(C2Nc3ccccc3-c3cc(C)nn32)cc1 (stereo unspecified)	HP1b chromo inh inconclusive, G9a inh 22µM, BAZ2B inh inconclusive, JMJD2A Tudor 50µM (no result: L3MBTL1 inh)
O=[N+]([O-])c1cc(C2Nc3cccc4cccc(c34)N2)ccc1Cl	G9a inh inconclusive, BAZ2B inh inconclusive, L3MBTL1 inh inconclusive
O=C1NC(=S)/C(=C\c2ccc(-c3ccccc3Cl)o2)S1	HP1b chromo inh inconclusive, G9a inh 10µM, BAZ2B inh 18µM, L3MBTL1 inh inconclusive, JMJD2A Tudor 45µM
CC1(c2ccccc2)NC(=O)N(CC(=O)Nc2ccc(S(=O)(=O)NC3=NCCCCC3)cc2)C1=O (stereo unspecified)	none (no result: G9a inh, BAZ2B inh, L3MBTL1 inh)
C(=C\c1nc(-c2cccnc2)no1)/c1ccccc1	none
COC(=O)c1sc2cccc(F)c2c1S(=O)(=O)NCc1ccc(F)cc1	none (no result: L3MBTL1 inh)
CCOC(=O)c1cc(C)n(CC2CCC(C(=O)Nc3ccc(C(C)=O)cc3)CC2)c1C (stereo unspecified)	none (no result: L3MBTL1 inh)
CCC(=O)O[C@@H](OP(=O)(CCCCc1ccccc1)CC(=O)N1C[C@H](C2CCCCC2)C[C@H]1C(=O)O)C(C)C (stereo partly specified)	none (no result: HP1b chromo inh, BAZ2B inh, L3MBTL1 inh, JMJD2A Tudor)
COc1ccc(-c2cn3nc(SCC(=O)Nc4ccc(C)c(Cl)c4)ccc3n2)cc1	none (no result: L3MBTL1 inh)
Cc1ccc(CN2CCN(/N=C/c3cccnc3)CC2)cc1	none
O=C(COC(=O)Cc1ccc(Cl)cc1)Nc1ccc2[nH]c(=O)[nH]c2c1	G9a inh 50µM, BAZ2B inh inconclusive
CCS(=O)(=O)Nc1cc(-c2nc3cccnc3s2)ccc1C	G9a inh 50µM
CCCCOP(=O)(c1ccc(N(C)C)cc1)C(O)c1ccc(N(C)C)cc1 (stereo unspecified)	G9a inh 2.2µM, BAZ2B inh inconclusive, JMJD2A Tudor 5µM (no result: L3MBTL1 inh)
CCCCNc1nnc(SCC(=O)c2c(N)n(C3CC3)c(=O)[nH]c2=O)s1	none (no result: G9a inh, BAZ2B inh)
Cc1nn(-c2ccccc2)c(Cl)c1/C=N/NC(N)=O	none (no result: L3MBTL1 inh)

Compound activity: PubChem, National Center for Advancing Translational Sciences (NCATS)
